From PubChem BioAssay (NCATS)
Inconclusive results are not listed. Values without a mark were called inactive. Calls of active or inactive are those of the source. Calls follow the shape of the dose curve; as a rule, active = well fitted inhibition curve with a large enough effect; inconclusive = small, poorly fitted or top-dose-only effect; inactive = flat fitted curve, though single readings scatter. Where a SMILES comes first, the peptide text is derived from it. The star is where a group is joined. PhAc = O=C(Cc1ccccc1)*

Experiment: P-glycoprotein substrates identified in KB-8-5-11 adenocarcinoma cell line, qHTS therapeutic library screen (AID 1346987); also: nearly all actives have a fitted effect of over 65% in size
Conditions: KB-8-5-11 (P-gp overexpressing) viability, CellTiter-Glo, 72 h; series mostly up to 44.5 µM; activity change, negative = cytotoxicity: at the top concentration
Outline: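 P-gp-mediated resistance screen: KB-8-5-11 cells treated 72 h with compounds in dose-response. CellTiter-Glo viability.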
% is scaled to controls: 0 for no effect and ±100 for the full control effect.

Row | SMILES | activity change, negative = cytotoxicity | outcome
1 | O=C(O)Cn1nnc(-c2ccc(CN(CCCCOc3ccc(CN4CCCC4)cc3)CCc3ccccc3)cc2)n1 | 4.22% | 
2 | C[C@H](O)C(O)(C(=O)OCc1ccccc1NC(=O)CCC(N)C(=O)O)[C@H](C)O (some centres undefined) |  | inactive [at 17.3 µM]
3 | COc1c2c(c(C)c3c1C(=O)OC3)OC1(C)CC(O)C34OC(OC)(CCC3(C)C1C2)OC4(C)CO (centres undefined) |  | inactive [at 17.3 µM]
4 | CCOC(=O)CNC(=O)[C@@H]1CCCN1C(=O)Cc1ccccc1 (PhAc-Pro-Gly-OEt) | -7.85% | 
5 | OC[C@@]1(O)CO[C@H](OC[C@H]2O[C@@H](OCCc3ccccc3)[C@H](O)[C@@H](O)[C@@H]2O)[C@@H]1O | 9.18% [at 17.3 µM] | 
6 | CO[C@H]1c2cc(C(C)C)c(O)c(O)c2[C@@]23CCCC(C)(C)C2[C@@H]1OC3=O (some centres undefined) |  | inactive
7 | C=C1C[C@]23C[C@H]1CC[C@H]2[C@]1(C)CC[C@H](O)[C@@](C)(C(=O)O)[C@H]1[C@@H]3C(=O)O | -4.52% | 
8 | C[C@@H]1O[C@@H](O[C@H]2[C@H](O)[C@@H](O[C@@H]3O[C@H](CO)[C@H](O)[C@H](O)[C@H]3O)[C@H](O[C@H]3CC[C@@]4(C)C(CC[C@]5(C)C4CC=C4[C@@H]6CC(C)(C)CC[C@]6(C(=O)O[C@@H]6O[C@H](CO)[C@@H](O)[C@H](O)[C@H]6O)CC[C@]45C)C3(C)C)O[C@@H]2C(=O)O)[C@H](O)[C@H](O)[C@H]1O (some centres undefined) | 2.63% [at 9.29 µM] | 
9 | CC1=CCC(O)C2(C)CCC3C(C)C(=O)OC3C12 (centres undefined) | -0.961% | 
10 | COc1cc(C2OCC3(O)C(c4ccc(O[C@@H]5O[C@H](CO)[C@@H](O)[C@H](O)[C@H]5O)c(OC)c4)OCC23O)ccc1O (some centres undefined) | 1.88% [at 17.3 µM] | 
11 | C[C@@H]1C[C@@H](O)[C@@]2(CO)C(CO)=CCC[C@@H]2[C@@]12C[C@@H](c1ccoc1)OC2=O |  | inactive
12 | COc1cc(Cc2cnc(N)nc2N)c(C(C)C)cc1OC | 4.26% | 
13 | CC1C(=O)OCC2=CC[N+]3([O-])CCC(OC(=O)C(C)(O)C1(C)O)C23 (centres undefined) | 8.19% | 
14 | CC(=O)c1ccc(O[C@@H]2O[C@H](CO[C@@H]3OC[C@@H](O)[C@H](O)[C@H]3O)[C@@H](O)[C@H](O)[C@H]2O)cc1 | 7.02% [at 17.3 µM] | 
15 | C=C1Cc2c(Cl)cc3[nH]c4c5c3c2[C@@]2(O)[C@@H]1C[C@@H]2C(C)(C)O[C@H]5C1CC[C@@]2(O)[C@@]35O[C@@H]3[C@H]3OC(C)(C)[C@H]3O[C@H]5CC[C@]2(C)[C@@]41C (some centres undefined) |  | inactive [at 17.3 µM]
16 | C[C@H]1[C@H](C)CC[C@]2(C(=O)O)CC[C@]3(C(=O)O)C(=CCC4[C@@]5(C)CC[C@H](O[C@@H]6O[C@@H](C)[C@H](O)[C@@H](O)[C@H]6O)C(C)(C)C5CC[C@]43C)[C@H]12 (some centres undefined) |  | inactive [at 17.3 µM]
17 | C=C(C(=O)O)[C@@H]1CC[C@@]2(C)CC[C@@H](O)C(=C)C2C1 (some centres undefined) | 5.19% | 
18 | CC(C)(O)c1ccc2c(c1)C(=O)C[C@H]1[C@](C)(C(=O)O)CCC[C@]21C |  | inactive
19 | CC(C)(O)/C=C/C(=O)[C@](C)(O)[C@H]1[C@H](O)C[C@@]2(C)[C@@H]3CC=C4[C@@H](C=C(O[C@@H]5O[C@H](CO)[C@@H](O)[C@H](O)[C@H]5O)C(=O)C4(C)C)[C@]3(C)C(=O)C[C@]12C | 2.34% [at 17.3 µM] | 
20 | C=C[C@H]1[C@H](O[C@@H]2O[C@H](CO)[C@@H](O)[C@H](O)[C@H]2O)OC=C(C(=O)OC)[C@H]1CCO | 8.76% | 

Row | SMILES | activity change, negative = cytotoxicity | outcome
21 | COC(O)(CC(C)C)C1Oc2cc(C)[nH]c(=O)c2O1 (centres undefined) |  | inactive
22 | CC(=O)O[C@H]1C[C@@]2(C)[C@@H](CC[C@H]3[C@@]4(C)C=CC(=O)[C@@H](C)[C@@H]4[C@H](OC(C)=O)C(=O)[C@@]32C)/C1=C(\CCC=C(C)C)C(=O)O |  | inactive [at 17.3 µM]
23 | CC12CC34CC(O)C5C(CO)(CO)CC(=O)CC5(C)C3CC1C2C4 (centres undefined) | -1.11% | 
24 | COc1cc(C(CO)CO[C@@H]2O[C@H](CO)[C@@H](O)[C@H](O)[C@H]2O)ccc1O (some centres undefined) | 7.63% | 
25 | Cc1cc(-c2nncc3c(C(C)(C)C)c(OCc4ncnn4C)nn23)no1 | -3.36% | 
26 | C[C@@H]1O[C@@H](OC(=O)Cc2ccccc2)[C@H](O)[C@H](O)[C@H]1O | 5.01% | 
27 | CC1=C2C(=O)C=C(CO)C2C2OC(=O)C(CS(=O)(=O)O)C2C(OC(=O)Cc2ccc(O)cc2)C1 (centres undefined) | -0.241% [at 17.3 µM] | 
28 | CC1CC(=O)C2C(O)(C1)CC(O)C13OC1c1c(O)cccc1C(=O)C23O (centres undefined) |  | inactive
29 | CC1CC(=O)C2=C(O1)OC1(C)CCC3C(C)(C)C4OC4C(=O)C3(C)C1C2 (centres undefined) |  | inactive
30 | C[C@@H]1O[C@@H](O[C@H]2[C@@H]3C=CO[C@@H](O[C@@H]4O[C@H](CO)[C@@H](O)[C@H](O)[C@H]4O)[C@@H]3[C@@]3(CO)O[C@@H]23)[C@H](O)[C@H](OC(=O)/C=C/c2ccc(O)cc2)[C@H]1OC(=O)/C=C/c1ccc(O)cc1 |  | inactive [at 17.3 µM]
31 | CC1=C2C(=O)C=C(CO[C@@H]3O[C@H](CO)[C@@H](O)[C@H](O)[C@H]3O)[C@@H]2[C@H]2OC(=O)[C@H](C)[C@@H]2[C@@H](O)C1 |  | inactive [at 17.3 µM]
32 | CC1(C)CC[C@]2(C(=O)O[C@@H]3O[C@H](CO)[C@@H](O)[C@H](O)[C@H]3O)CC[C@]3(C)C(=CCC4[C@@]5(C)C[C@H](O)[C@H](O[C@@H]6OC[C@@H](O)[C@H](O)[C@H]6O)[C@@](C)(CO)C5CC[C@]43C)C2C1 (some centres undefined) |  | inactive [at 9.29 µM]
33 | CC1=CC(=O)C(=C(C)C)CC2C(C)(O)CCC12O (centres undefined) | 0.343% | 
34 | C=C1CCC2(C(=O)OC3OC(CO)C(O)C(O)C3O)CCC3(C)C(=CCC4C5(C)CCC(OC6OC(CO)C(OC7OC(C)C(O)C(O)C7O)C(OC7OCC(O)C(O)C7O)C6O)C(C)(C)C5CCC43C)C2C1 (centres undefined) |  | inactive [at 9.29 µM]
35 | NC(=O)c1ccc(F)c2c1C[C@@H](N(C1CCC1)C1CCC1)CO2 | 6.81% | 
36 | COc1c(C)c(OCC=C(C)C)cc2c1COC2=O | -5.86% | 
37 | CC1=C2C[C@H]3OC(=O)[C@H](O)[C@@]4(O)[C@@H](C)[C@@H](O)[C@H](O)C([C@@]2(C)[C@H](O)[C@@H](O)C1)[C@@]34C (some centres undefined) | 6.38% | 
38 | CC1=C2CC(O)(C(C)(C)O)C(O[C@@H]3O[C@H](CO)[C@@H](O)[C@H](O)[C@H]3O)CC(C)C2CC1=O (some centres undefined) |  | inactive [at 17.3 µM]
39 | CC(NC(=O)CC(=O)O)C(=O)Nc1ccccc1C(N)=O (centres undefined) | 6.65% | 
